Results as given in PubChem BioAssay AID2153 (The Scripps Research Institute Molecular Screening Center, 2009).
In all, about 2,400 compounds went through this assay and about 2,000 (83%) were called active.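 Rule for the calls: active = inhibition above the solvent-only control well mean plus 3 SD, limit set per screening run (cut at about 23% in these data); inactive = the rest.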 The set was probably picked from earlier hits. Only a sample is shown.

What follows are compounds tested against Guanyl-specific ribonuclease T1 (Aspergillus oryzae (strain ATCC 42149 / RIB 40)) (UniProt P00651) (assay: blockers of Aspergillus RNase T1 cleavage – biochemical, fluorescence polarization, counter-screen for TPT1 inhibitor project (AID 2153;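 note: plate controls were DMSO wells with enzyme for no effect and wells without RNase T1 for full effect; inhibitors block cleavage so intact labeled substrate keeps polarization high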)). Conditions: 1536-well, at 5 µM, stronger effect = higher value.
Sequence of Guanyl-specific ribonuclease T1 (Aspergillus oryzae (strain ATCC 42149 / RIB 40)) (P00651 whole entry, looked up): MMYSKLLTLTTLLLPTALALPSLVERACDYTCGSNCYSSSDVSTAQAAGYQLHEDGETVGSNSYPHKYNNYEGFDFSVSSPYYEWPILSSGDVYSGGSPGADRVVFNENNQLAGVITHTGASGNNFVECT

Compound | inhibition
CN1/C(=c2/s/c(=C3/C(=O)N(c4ccccc4)NC3=Nc3ccccc3)n(C)c2=O)C(C)(C)c2ccccc21 | 92.8% (active)
Cc1ccc(Nc2ccccc2N)cc1 | 36% (active)
Cc1ccc(C)c2[nH]c(=O)c(CCNC(=O)CC(C)C)cc12 | 6.2% (inactive)
O=C(Nc1ccc(S(=O)(=O)Nc2nccs2)cc1)c1cc(-c2ccncc2)nc2ccccc12 | 64.3% (active)
CCC(=C/c1sc2ccc3ccccc3c2[n+]1C)/C=C1\Sc2ccc3ccccc3c2N1C | 104% (active)
CCOc1ccc(-n2c(O)c(/C=N/c3ccnn3Cc3ccncc3)c3ccccc3c2=O)cc1 | 92% (active)
CC(=O)c1cc(NC(=O)c2ccccc2)c(=O)oc1/C=C/N(C)C | 123% (active)
COC(=O)c1[nH]c2cccc(C)c2c1NC(=O)CN1CCCc2ccccc21 | 29.8% (active)
O=C(/C=C/c1ccc(N2CCOCC2)cc1)c1ccccc1 | 91.3% (active)
Cc1ccc2cc(/C=N/Nc3ccc(C(=O)O)cc3)c(Cl)nc2c1 | 46.9% (active)
NNC(=O)c1oc2nc(-c3ccccc3)cc(-c3ccco3)c2c1N | 43.8% (active)
Cc1cccn2c(=O)c(/C=C3\SC(=S)N(CC(C)C)C3=O)c(NCCCOC(C)C)nc12 | 131% (active)
CC(=O)n1c(C=Nc2ccccc2)c(O)c2ccccc21 | 84.6% (active)
CCN(CC)c1ccc(/C=N/Nc2nc(C)cc(C)n2)c(O)c1 | 44.9% (active)
COc1cc(/C=C(\C#N)c2nc3c(s2)CC(C)CC3)ccc1O (stereo not given) | 125% (active)
CN(C)c1ccc(/C=C2\NC(=S)N(Cc3ccccc3)C2=O)cc1 | 144% (active)
COc1cc(N2CCCC2)c(OC)cc1/C=C(/C#N)c1cccc(Br)c1 | 91.3% (active)
CCOC(=O)/C(C#N)=C/c1ccc(N2CCN(Cc3ccccc3)CC2)cc1 | 92.8% (active)
Cc1c(C(=O)OC(C)C)sc(NC(=O)c2cccnc2)c1C#N | 38.8% (active)
Cc1nc2ccccc2nc(=O)c1NNc1ccc([N+](=O)[O-])cc1 | 47.2% (active)

Compound | inhibition
CCN1/C(=C/c2ccc3ccc(C)cc3[n+]2CC)Sc2ccccc21 | 59.6% (active)
CC1CCN(C(=O)c2ccc3c(c2)NC(=O)CN3)CC1 | 52.2% (active)
Nc1c(C(=O)c2cccs2)sc2nsc(SCCN3CCCCC3)c12 | 73.8% (active)
Cc1ccc2[nH]c(=O)c(CN3CCCCC3)c(-c3ccccc3)c2c1 | 3.06% (inactive)
N#C/C(=C(/O)COC(=O)COc1ccc(Cl)cc1)c1nc2ccccc2[nH]1 | 50.6% (active)
CN(C)CCCn1c(N)c(C#N)c2nc(C#N)c(C#N)nc21 | 58.9% (active)
CCN(CC)C(=O)CSC(Nc1cccc(F)c1)=C(C#N)C#N | 61.1% (active)
Cc1c(CC(=O)N2CCN(C(=O)C3COc4ccccc4O3)CC2)c(=O)oc2c(O)c(O)ccc12 (stereo not given) | 8.71% (inactive)
Cn1cccc1/C=C1\SC(=S)N(NC(=O)c2ccc(Cl)cc2)C1=O | 113% (active)
CN1C(=O)/C(=C\c2ccc(-c3ccccc3)o2)SC1=S | 96.2% (active)
CCOc1ccc2nc(/N=C/c3nc(-c4ccccc4)oc3O)sc2c1 | 65.4% (active)
CCOC(=O)c1c(NC(=S)Nc2ccccc2)sc2c1CCN(C)C2 | 54% (active)
O=C(CN1C(=O)c2ccccc2C1=O)NCc1ccc(C(=O)O)cc1 | 15.9% (inactive)
CS(=O)(=O)c1ccc2c(c1)SC1=NC(=O)/C(=C/c3ccco3)C(=N)N12 | 60.6% (active)
Nc1nonc1-n1nnc(C(=O)N/N=C/c2cc(Br)ccc2O)c1CSC1=NCCS1 | 41.6% (active)
Cc1ccc(CC2S/C(=C(/C#N)C(=O)N3CCOCC3)N(c3ccccc3)C2=O)cc1 (stereo not given) | 14.3% (inactive)
Cc1c(-c2ccccc2)cn2c1-c1ccc(C)n1CC2 | 47.3% (active)
CC1=CC2=NC(=O)/C(=C/c3coc4ccccc4c3=O)C(=N)N2O1 | 45.6% (active)
CN1/C(=C\C=C2\N=C(c3ccc(F)cc3)OC2=O)C(C)(C)c2ccccc21 | 140% (active)
Cc1ccc(S(=O)(=O)N(C)c2nc3ccccc3n3c(C(C)C)nnc23)cc1 | 3.03% (inactive)

Compound | inhibition
COc1ccc(C2=NN(C(=O)c3ccccc3C(=O)O)C(c3ccccc3O)C2)cc1 (stereo not given) | 37.9% (active)
O=C1NC(=O)C2C1C(c1ccc([N+](=O)[O-])cc1)=NN2Cc1ccccc1 (stereo not given) | 48% (active)
CCOc1cc(/C=C(\C#N)c2nc(-c3cccs3)c(NC(C)=O)s2)ccc1O | 95.6% (active)
Cc1cc(/C=N/Nc2ccc([N+](=O)[O-])cn2)c(C)n1-c1cccc(C(=O)O)c1 | 62.8% (active)
CC(C)c1ccc(Nc2nnc(SCC(=O)c3nnc(-c4ccccc4)o3)s2)cc1 | 29.1% (active)
Cc1ccc(CSCC2Nc3ccc(C(=O)N4CCN(c5ccc(F)cc5)CC4)cc3NC2=O)cc1 (stereo not given) | 22.8% (active)
C=CCC1=C/C(=C\c2c(N)n3nc(CC(=O)N4CCOCC4)sc3nc2=O)C=C(OC)C1=O | 106% (active)
CCC(c1nnnn1Cc1ccco1)N(Cc1cc2cc(OC)ccc2[nH]c1=O)C1CCCCC1 (stereo not given) | 17.9% (inactive)
CCOC(=O)c1c(CC(C)C)csc1/N=C/C1=C(O)CCCC1=O | 17.9% (inactive)
CCn1c(/C=C/c2ccc([N+](=O)[O-])o2)nc2ccccc2c1=O | 49.4% (active)
CCCOc1ccc(Cn2c(O)cc(=O)[nH]c2=O)cc1 | 30.3% (active)
C[n+]1ccc(/C=C/c2c[nH]c3ccccc23)cc1 | 63.7% (active)
CCCCCCc1cc2cc(-c3nnc(-c4ccccc4)o3)c(=O)oc2cc1O | 110% (active)
N#CC1=C(N)Oc2c(sc3ccccc23)C1c1ccco1 (stereo not given) | 76.9% (active)
Cc1cc(C)c(/C=C2\C(=O)Nc3ccccc32)[nH]1 | 118% (active)
Cc1cc(O)c(C(=O)/C=C/c2c(F)c(F)c(F)c(F)c2F)c(=O)o1 | 81.2% (active)
CSC1=N/C(=C\C=C\c2cccs2)C(=O)S1 | 64.5% (active)
Cc1cccc(COc2ccccc2/C=N/Nc2ccc([N+](=O)[O-])cc2)c1 | 98.6% (active)
O=C1Nc2cc(C(=O)N3CCN(c4ccc(F)cc4)CC3)ccc2NC1CSCc1cccc(F)c1 (stereo not given) | 116% (active)
Cc1ccc(N=C2NC(=O)/C(=C/C=C/c3ccco3)S2)cc1C | 30.5% (active)
